PubChem BioAssay (Tox21)
Records with an inconclusive call do not appear. The source made the active and inactive calls. Unless noted, the call rests on the fitted dose curve; in most records, active means well fitted curve in the direction sought with a large enough effect in the repeat runs; inconclusive means weak or mixed curves; inactive means no such curve, though single readings can be large; an effect the other way counts as inactive or inconclusive.

Key:
[1] = qHTS assay for small molecule agonists of the p53 signaling pathway (AID 651631; calls by dose curve; further: nearly all actives have a fitted effect of over 15% in size)
How it was run: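 Read-out is beta-lactamase FRET fluorescence measured 2 h after substrate addition at room temperature, in HCT-116 cells with a p53 response element-driven reporter exposed to compounds for 16 h at 37 °C.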

[2] = qHTS assay for small molecules that induce genotoxicity in human embryonic kidney cells expressing luciferase-tagged ATAD5 (AID 651632); further: nearly all actives have a fitted effect of over 15% in size
How it was run: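 Quantitative HTS in HEK293T expressing luciferase-tagged ATAD5, whose levels rise upon DNA damage. Exposure ran 16 hr at 37C and 5% CO2, with luminescence read 30 min after Amplite addition at room temperature.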

[3] = qHTS assay for small molecules that induce genotoxicity in human embryonic kidney cells expressing luciferase-tagged ATAD5 - cell viability (AID 651634; calls by dose curve; further: nearly all actives have a fitted effect of over 25% in size)
How it was run: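 After 15.5 hr incubation with compound at 37C, 5% CO2, HEK293T ATAD5-luciferase cells received CellTiter-Fluor reagent; fluorescence intensity was quantified following 30 min at 37C.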

[4] = qHTS assay for small molecule disruptors of the mitochondrial membrane potential - cell viability (AID 720634; calls by dose curve;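 further: human HepG2 liver cancer cells; series mostly up to about 83 µM; nearly all actives have a fitted effect of over 20% in size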)
How it was run: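 ATP-based luminescent viability readout (CellTiter-Glo, 30 min, room temperature) in HepG2 cells multiplexed with the m-MPI membrane potential dye; compound exposure lasted 1 hr at 37 C.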

[5] = qHTS assay for small molecule disruptors of the mitochondrial membrane potential (AID 720635)
How it was run: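 HepG2 cells exposed to compound 1 hr at 37C, then Mito-MPS dye 30 min. Ratio read of aggregate (540/590 nm) versus monomer (490/535 nm) fluorescence.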

[6] = qHTS assay to test for compound auto fluorescence at 590 nm (red) in HepG2 cells (AID 720674)
How it was run: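 Seeding: 2,000 HepG2 cells/well, MEM/10% FBS, overnight 37 C. Dosing: compound vs DMSO. Incubation: 1 hr, 37 C, 5% CO2. Read: fluorescence 540 ex/590 em, Rose Bengal sodium as red reference.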

[7] = qHTS assay to test for compound auto fluorescence at 535 nm (green) in HepG2 cells (AID 720675)
[8] = qHTS assay to test for compound auto fluorescence at 460 nm (blue) in HEK293 cells (AID 720678)
How it was run: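 Cells were seeded and left to adhere for 4-5 hr at 37C. Compounds were then pin-transferred. After an overnight incubation at 37C under 5% CO2, intrinsic fluorescence at 405/460 nm was measured and referenced to triamterene.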

[9] = qHTS assay to test for compound auto fluorescence at 590 nm (red) in HEK293 cells (AID 720679)
How it was run: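 Each well held 2,000 HEK293 cells in medium containing 10% dialyzed FBS. Following 4-5 hr attachment at 37C, 23 nL test compound or DMSO was added; plates sat overnight, and red fluorescence (540/590nm) was recorded.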

[10] = qHTS assay to test for compound auto fluorescence at 535 nm (green) in HEK293 cells (AID 720680)
[11] = qHTS assay to test for compound auto fluorescence at 460 nm (blue) in HEK293 cell free culture (AID 720681)
How it was run: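 Compounds were added to cell-free DMEM with 10% FBS and fluorescence read directly. The blue channel used 405 nm excitation and 460 nm emission, with triamterene as the reference fluorophore.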

[12] = qHTS assay to test for compound auto fluorescence at 535 nm (green) in HEK293 cell free culture (AID 720682)
How it was run: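 Fluorescein serves as the green reference fluorophore; each compound's intrinsic emission at 535 nm (excitation 485 nm) is reported as an equivalent amount of that dye, measured in serum-containing DMEM without cells.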

[13] = qHTS assay to test for compound auto fluorescence at 590 nm (red) in HEK293 cell free culture (AID 720683)
How it was run: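 Cell-free wells of DMEM with 10% FBS received compound, and intrinsic fluorescence was read at excitation/emission 540/590 nm. Values expressed as equivalence to Rose Bengal sodium.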

[14] = qHTS assay to test for compound auto fluorescence at 590 nm (red) in HepG2 cell free culture (AID 720684)
How it was run: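 Rose Bengal sodium served as the reference for red signal. Test compounds were dispensed into serum-containing MEM (10% FBS) without cells, and plates were read at 540/590 nm.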

[15] = qHTS assay to test for compound auto fluorescence at 460 nm (blue) in HepG2 cell free culture (AID 720685)
How it was run: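 Cell-free plates of MEM plus 10% FBS received 23 nL compound or DMSO vehicle; blue-channel (405/460 nm) intensity scored against triamterene as reference fluorophore.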

[16] = qHTS assay to test for compound auto fluorescence at 535 nm (green) in HepG2 cell free culture (AID 720686)
[17] = qHTS assay to test for compound auto fluorescence at 460 nm (blue) in HepG2 cells (AID 720687)
How it was run: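 HepG2 cells in MEM with 10% FBS, attached overnight at 37 C, were exposed to compound or DMSO for 1 hr at 37 C, 5% CO2. Blue fluorescence was read at 405/460 nm, with triamterene as reference fluorophore.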

[18] = biological target: Glucocorticoid receptor (Homo sapiens) (UniProt P04150); assay: qHTS assay to identify small molecule agonists of the glucocorticoid receptor (GR) signaling pathway (AID 720691; active means well fitted activation curve with a large enough effect in the signal ratio in the repeat runs, not every such curve was filed as active; the % refers to the signal ratio)
How it was run: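 Cells: GR-bla HeLa, endogenous GR with stably integrated GRE-beta-lactamase reporter. Treatment 18 h, 37 C, compounds delivered in DMSO. Detection via LiveBLAzer B/G FRET substrate, 2 h RT, fluorescence intensity.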

[19] = biological target: Glucocorticoid receptor (Homo sapiens) (UniProt P04150); assay: qHTS assay to identify small molecule antagonists of the glucocorticoid receptor (GR) signaling pathway (AID 720692; active means well fitted inhibition curve with a large enough effect in the signal ratio in the repeat runs, not every such curve was filed as active; the % refers to the signal ratio)
How it was run: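 Quantitative HTS in antagonist format: HeLa cells expressing endogenous GR and a stably integrated GRE-bla reporter, stimulated with 5 nM dexamethasone (final) alongside test compounds for 18 h.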

[20] = qHTS assay for identifying genotoxic compounds that show differential cytotoxicity against isogenic chicken DT40 cell lines with known DNA damage response pathways - wild type cell line (AID 743012); further: nearly all actives have a fitted effect of over 60% in size
How it was run: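 Luminescent ATP viability signal (CellTiter-Glo, 30 min RT) recorded after wild type DT40 cells were incubated with compounds for 40 h at 37 C/5% CO2.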

[21] = qHTS assay for identifying genotoxic compounds that show differential cytotoxicity against isogenic chicken DT40 cell lines with known DNA damage response pathways - Rad54/Ku70 mutant cell line (AID 743015); further: nearly all actives have a fitted effect of over 60% in size
[22] = qHTS assay to identify small molecule antagonists of the androgen receptor (AR) signaling pathway - cell viability counter screen (AID 743033; further: nearly all actives have a fitted effect of over 45% in size)
[23] = biological target: Androgen receptor (Homo sapiens) (UniProt P10275); assay: qHTS assay to identify small molecule antagonists of the androgen receptor (AR) signaling pathway (AID 743035; active means well fitted inhibition curve with a large enough effect in the signal ratio in the repeat runs, not every such curve was filed as active; the % refers to the signal ratio)
How it was run: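 Quantitative HTS of the Tox21 10K library used HEK293 AR-UAS-bla cells stimulated with R1881 alongside compound for 16 h at 37C, followed by beta-lactamase FRET detection (LiveBLAzer B/G, 2 h, RT).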

[24] = biological target: Androgen receptor (Homo sapiens) (UniProt P10275); assay: qHTS assay to identify small molecule agonists of the androgen receptor (AR) signaling pathway (AID 743036; active means well fitted activation curve with a large enough effect in the signal ratio in the repeat runs, with a control signal flat, not every such curve was filed as active; the % refers to the signal ratio)
How it was run: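 Fluorescence from a beta-lactamase FRET substrate served as read-out in AR-UAS-bla GripTite HEK293 cells. Cells were treated with DMSO-dissolved compounds for 16 h at 37C, then with LiveBLAzer B/G substrate for 2 h at room temperature.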

[25] = biological target: Androgen receptor (Homo sapiens) (UniProt P10275); assay: qHTS assay to identify small molecule agonists of the androgen receptor (AR) signaling pathway using the MDA cell line (AID 743040; further: nearly all actives have a fitted effect of over 20% in size)
How it was run: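 Luciferase read-out, ONE-Glo, 30 min RT. Cells: MDA-kb2 AR-luc, MMTV promoter with AR and GR response elements. Compound exposure 16 h, 37C, 0% CO2, after 5 h pre-incubation. qHTS agonist mode.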

[26] = qHTS assay to identify small molecule antagonists of the androgen receptor (AR) signaling pathway using the MDA cell line - cell viability counter screen (AID 743041; further: nearly all actives have a fitted effect of over 45% in size)
How it was run: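 Cytotoxicity counter screen: MDA-kb2 AR-luc cells, compound + R1881, 16 h, 37C, 0% CO2; CellTiter-Fluor added at 15.5 h, fluorescence read after 30 min.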

[27] = biological target: Androgen receptor (Homo sapiens) (UniProt P10275); assay: qHTS assay to identify small molecule antagonists of the androgen receptor (AR) signaling pathway using the MDA cell line (AID 743042; further: nearly all actives have a fitted effect of over 55% in size)
How it was run: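 MDA-kb2 breast carcinoma cells carrying MMTV-luciferase (AR/GR responsive) were co-treated with compounds and the agonist R1881 for 16 h at 37C. Inhibition read as ONE-Glo luminescence; CellTiter-Fluor fluorescence measured in parallel for cytotoxicity.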

[28] = qHTS assay to identify small molecule antagonists of the thyroid receptor (TR) signaling pathway - cell viability counter screen (AID 743064); further: nearly all actives have a fitted effect of over 50% in size
How it was run: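 Fluorescence from CellTiter-Fluor, added after 23.5 h exposure at 37 °C, reported viability of GH3.TRE-Luc cells co-treated with compound and 1 nM T3. Measured in the same wells as the luciferase TR readout.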

[29] = qHTS assay to identify small molecule antagonists of the thyroid receptor (TR) signaling pathway (AID 743065); further: series mostly up to about 70 µM; nearly all actives have a fitted effect of over 55% in size
How it was run: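 GH3.TRE-Luc rat pituitary cells (two TREs driving luciferase) were dosed with compound, then stimulated with 1 nM T3 (final) for 23.5 h at 37 C. ONE-Glo luminescence was the read-out, with CellTiter-Fluor fluorescence as the cytotoxicity counter-screen.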

[30] = tested on: thyroid hormone receptor (rat, GH3 cells); assay: qHTS assay to identify small molecule agonists of the thyroid receptor (TR) signaling pathway (AID 743066; calls by dose curve)
[31] = biological target: Estrogen receptor (Homo sapiens) (UniProt P03372); assay: qHTS assay to identify small molecule antagonists of the estrogen receptor alpha (ER-alpha) signaling pathway (AID 743069; active means well fitted curve in the direction sought with a large enough effect in the signal ratio in the repeat runs, not every such curve was filed as active; the % refers to the signal ratio)
How it was run: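 Beta-lactamase FRET fluorescence is read after 2 hr at room temperature with LiveBLAzer B/G substrate. Before that, ER-alpha-bla HEK293 cells sit 4 hr after plating, then receive compound plus 17beta-estradiol and incubate 18 hr at 37C.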

[32] = qHTS assay to identify small molecule antagonists of the estrogen receptor alpha (ER-alpha) signaling pathway - cell viability counter screen (AID 743074; calls by dose curve;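 further: HEK293 cells carrying ER-alpha-UAS-bla reporter stimulated with 17beta-estradiol; nearly all actives have a fitted effect of over 45% in size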)
[33] = biological target: Estrogen receptor (Homo sapiens) (UniProt P03372); assay: qHTS assay to identify small molecule agonists of the estrogen receptor alpha (ER-alpha) signaling pathway (AID 743075; calls by dose curve;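 further: HEK293 GripTite cells with ER-alpha and UAS-driven beta-lactamase reporter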)
[34] = biological target: Estrogen receptor (Homo sapiens) (UniProt P03372); assay: qHTS assay to identify small molecule agonists of the estrogen receptor alpha (ER-alpha) signaling pathway using the BG1 cell line (AID 743079); further: nearly all actives have a fitted effect of over 20% in size
[35] = qHTS assay to identify small molecule antagonists of the estrogen receptor alpha (ER-alpha) signaling pathway using the BG1 cell line (AID 743080; calls by dose curve; further: series mostly up to about 70 µM; nearly all actives have a fitted effect of over 25% in size)
How it was run: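 Antagonist mode: compounds in DMSO were pinned onto BG1-Luc-4E2 cells alongside 17beta-estradiol agonist, incubated 21.5 h, and ERE-driven luciferase measured with ONE-Glo. Cytotoxicity was multiplexed using CellTiter-Fluor fluorescence.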

[36] = qHTS assay to identify small molecule antagonists of the estrogen receptor alpha (ER-alpha) signaling pathway using the BG1 cell line - cell viability counter screen (AID 743081);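 further: compound given together with 17beta-estradiol as the ER stimulus; series mostly up to about 70 µM; nearly all actives have a fitted effect of over 45% in size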
Aromatase (Homo sapiens) = Aromatase (Homo sapiens) (UniProt P11511); assay: qHTS assay to identify aromatase inhibitors (AID 743083); further: series mostly up to about 70 µM; nearly all actives have a fitted effect of over 55% in size
[37] = qHTS assay to identify aromatase inhibitors - cell viability counter screen (AID 743084);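 further: cells stimulated with testosterone during compound exposure; nearly all actives have a fitted effect of over 55% in size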
[38] = biological target: Aryl hydrocarbon receptor (Homo sapiens) (UniProt P35869); assay: qHTS assay to identify small molecule that activate the aryl hydrocarbon receptor (AhR) signaling pathway (AID 743085);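 further: HG2L7.5c1 human HepG2 liver cells with stably integrated DRE-driven firefly reporter; series mostly up to about 70 µM; nearly all actives have a fitted effect of over 15% in size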
How it was run: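 Cell line HG2L7.5c1 (human hepatoma, 20× DRE-luc). Plated, 5 h 37C, compound/DMSO added, 24 h 37C. CellTiter-Fluor 30 min 37C → fluorescence; then ONE-Glo 30 min RT → luminescence.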

[39] = qHTS assay to identify small molecule that activate the aryl hydrocarbon receptor (AhR) signaling pathway - cell viability counter screen (AID 743086)
How it was run: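 HepG2-AhR-luc (HG2L7.5c1) cells, 4000/well, treated 24 h at 37 C with compound; viability measured as CellTiter-Fluor fluorescence after 30 min in the same wells as the luciferase read.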

[40] = biological target: Peroxisome proliferator-activated receptor gamma (Homo sapiens) (UniProt P37231); assay: qHTS assay to identify small molecule agonists of the peroxisome proliferator-activated receptor gamma (PPARg) signaling pathway (AID 743094; active means well fitted activation curve with a large enough effect in the signal ratio in the repeat runs, not every such curve was filed as active; the % refers to the signal ratio)
How it was run: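 Reporter activation was scored by fluorescence of cleaved LiveBLAzer B/G substrate (1 h, room temperature) in PPARg-bla HEK293H cells previously treated 17 h at 37C with DMSO-dissolved compounds.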

[41] = qHTS assay to identify small molecule antagonists of the estrogen related receptor (ERR) signaling pathway - cell viability counter screen (AID 1224818);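 further: series mostly up to about 46 µM; viability measured after 17.5 h of compound exposure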
How it was run: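 Quantitative high-throughput viability counter screen in ERR cells. Compounds (DMSO) incubated 17.5 h at 37 C; read-out was CellTiter-Fluor fluorescence.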

[42] = qHTS assay to identify small molecule antagonists of the estrogen related receptor (ERR) signaling pathway (AID 1224819;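 further: luminescence from an ERR-driven luciferase reporter measured with One-Glo reagent; series mostly up to about 46 µM; nearly all actives have a fitted effect of over 50% in size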)
How it was run: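 ERR reporter cell line (NTP) plated at 2,000 cells/well, settled 6 h at 37C/5% CO2, then exposed to LOPAC compounds for 18 h at 37C. One-Glo luciferase luminescence read after 30 min at room temperature.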

[43] = qHTS assay to identify small molecule agonists of the estrogen related receptor (ERR) signaling pathway (AID 1224820)
How it was run: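 Luminescence readout (One-Glo, 30 min RT) from NTP-supplied ERR cell line exposed to compounds for 18 h at 37 C. Cells seeded 2,000 per well and pre-incubated 6 h before pin-tool compound transfer.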

[44] = tested on: estrogen-related receptor alpha (ERRalpha) with PGC-1alpha coactivator, human; assay: qHTS assay to identify small molecule antagonists of the estrogen related receptor signaling pathway with the pleiotropic PPARgamma coactivator (PGC) (AID 1224821; calls by dose curve;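 further: series mostly up to about 46 µM; lower luminescence signal means antagonism of PGC/ERR signalling; nearly all actives have a fitted effect of over 50% in size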)
How it was run: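 PGC/ERR reporter cells; 6 h pre-incubation 37 C/5% CO2; pin-tool compound in DMSO, 18 h 37 C; One-Glo added, 30 min RT; luminescence read. qHTS antagonist mode.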

[45] = qHTS assay to identify small molecule antagonists of the estrogen related receptor signaling pathway with the pleiotropic PPARgamma coactivator (PGC) cell viability counter screen (AID 1224822; further: series mostly up to about 46 µM)
How it was run: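 Cytotoxicity in the PGC/ERR cell line is assessed with CellTiter-Fluor, read as fluorescence intensity 30 min after reagent addition, following 17.5 h compound treatment at 37 C.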

[46] = qHTS assay to identify small molecule phospholipidosis (PLD) inducers (AID 1259344; active means well fitted curve in the direction sought with a large enough effect; an effect the other way counts as inactive or inconclusive)
How it was run: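 Read-out is LipidTOX Red fluorescence (ex 595/em 615) imaged in HepG2 cells after 24 h compound exposure at 37 C, with Hoechst nuclear counterstain (ex 352/em 461) allowing per-cell normalisation.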

Measured: Potency

Sequence of Estrogen receptor (Homo sapiens) (P03372 whole entry, looked up): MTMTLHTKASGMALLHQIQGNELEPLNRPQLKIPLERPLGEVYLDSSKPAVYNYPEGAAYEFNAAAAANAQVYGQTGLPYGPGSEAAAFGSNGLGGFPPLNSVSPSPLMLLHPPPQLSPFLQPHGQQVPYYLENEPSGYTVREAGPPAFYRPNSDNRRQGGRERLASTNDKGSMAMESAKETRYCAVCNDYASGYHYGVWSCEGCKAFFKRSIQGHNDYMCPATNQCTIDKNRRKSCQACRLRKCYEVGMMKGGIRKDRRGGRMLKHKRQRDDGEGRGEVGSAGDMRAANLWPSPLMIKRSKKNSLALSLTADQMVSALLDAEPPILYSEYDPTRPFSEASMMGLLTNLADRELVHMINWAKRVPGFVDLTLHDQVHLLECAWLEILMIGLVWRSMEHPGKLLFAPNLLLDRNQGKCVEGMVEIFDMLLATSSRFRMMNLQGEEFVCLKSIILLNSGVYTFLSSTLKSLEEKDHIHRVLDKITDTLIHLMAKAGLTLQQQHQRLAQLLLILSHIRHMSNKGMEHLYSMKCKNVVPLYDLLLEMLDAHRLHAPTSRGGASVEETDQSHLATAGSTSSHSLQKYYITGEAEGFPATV
Sequence of Androgen receptor (Homo sapiens) (P10275 whole entry, looked up): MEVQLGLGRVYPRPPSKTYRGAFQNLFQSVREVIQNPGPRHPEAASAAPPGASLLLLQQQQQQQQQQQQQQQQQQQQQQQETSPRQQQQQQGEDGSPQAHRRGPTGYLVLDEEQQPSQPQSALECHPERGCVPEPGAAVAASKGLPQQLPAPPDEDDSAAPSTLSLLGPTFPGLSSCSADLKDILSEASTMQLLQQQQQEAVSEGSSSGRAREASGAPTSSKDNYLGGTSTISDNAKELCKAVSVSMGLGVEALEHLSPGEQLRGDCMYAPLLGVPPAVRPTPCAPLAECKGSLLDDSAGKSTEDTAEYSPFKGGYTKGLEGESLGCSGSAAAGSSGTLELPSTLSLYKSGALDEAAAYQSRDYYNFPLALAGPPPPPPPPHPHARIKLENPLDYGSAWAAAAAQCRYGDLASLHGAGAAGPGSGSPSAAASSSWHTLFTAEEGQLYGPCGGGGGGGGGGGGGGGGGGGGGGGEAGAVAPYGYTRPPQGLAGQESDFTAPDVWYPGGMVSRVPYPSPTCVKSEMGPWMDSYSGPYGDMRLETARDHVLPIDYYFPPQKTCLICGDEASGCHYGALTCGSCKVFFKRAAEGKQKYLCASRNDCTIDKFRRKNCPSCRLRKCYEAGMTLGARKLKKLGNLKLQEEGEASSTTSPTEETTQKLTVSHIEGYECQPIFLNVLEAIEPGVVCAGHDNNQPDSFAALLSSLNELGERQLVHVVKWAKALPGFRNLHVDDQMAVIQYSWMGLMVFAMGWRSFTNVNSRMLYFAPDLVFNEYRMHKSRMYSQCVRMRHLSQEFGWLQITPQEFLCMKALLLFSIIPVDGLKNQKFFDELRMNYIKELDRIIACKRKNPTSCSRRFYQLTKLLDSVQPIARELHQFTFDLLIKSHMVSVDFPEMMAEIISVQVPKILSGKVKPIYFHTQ
Sequence of Glucocorticoid receptor (Homo sapiens) (P04150 whole entry, looked up): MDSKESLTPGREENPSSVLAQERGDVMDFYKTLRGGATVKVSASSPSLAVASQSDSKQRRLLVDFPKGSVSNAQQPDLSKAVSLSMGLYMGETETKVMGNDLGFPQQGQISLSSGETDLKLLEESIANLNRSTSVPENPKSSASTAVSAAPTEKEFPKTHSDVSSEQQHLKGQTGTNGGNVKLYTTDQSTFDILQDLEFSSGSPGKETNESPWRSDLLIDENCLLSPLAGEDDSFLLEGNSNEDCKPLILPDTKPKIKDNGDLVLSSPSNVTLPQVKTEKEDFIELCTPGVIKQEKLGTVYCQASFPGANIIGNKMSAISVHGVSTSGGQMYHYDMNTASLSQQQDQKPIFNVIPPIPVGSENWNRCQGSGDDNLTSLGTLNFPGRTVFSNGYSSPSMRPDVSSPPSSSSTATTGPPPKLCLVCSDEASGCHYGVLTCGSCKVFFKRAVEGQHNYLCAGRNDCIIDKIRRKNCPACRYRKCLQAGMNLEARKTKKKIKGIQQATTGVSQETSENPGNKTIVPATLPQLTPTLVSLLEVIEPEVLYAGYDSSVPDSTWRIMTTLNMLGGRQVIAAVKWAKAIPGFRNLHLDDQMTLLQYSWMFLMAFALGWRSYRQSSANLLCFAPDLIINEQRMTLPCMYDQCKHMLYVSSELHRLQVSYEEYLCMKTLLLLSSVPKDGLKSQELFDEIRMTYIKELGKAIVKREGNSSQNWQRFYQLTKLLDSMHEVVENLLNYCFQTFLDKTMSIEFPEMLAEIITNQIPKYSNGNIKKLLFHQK
Sequence of Aromatase (Homo sapiens) (P11511 whole entry, looked up): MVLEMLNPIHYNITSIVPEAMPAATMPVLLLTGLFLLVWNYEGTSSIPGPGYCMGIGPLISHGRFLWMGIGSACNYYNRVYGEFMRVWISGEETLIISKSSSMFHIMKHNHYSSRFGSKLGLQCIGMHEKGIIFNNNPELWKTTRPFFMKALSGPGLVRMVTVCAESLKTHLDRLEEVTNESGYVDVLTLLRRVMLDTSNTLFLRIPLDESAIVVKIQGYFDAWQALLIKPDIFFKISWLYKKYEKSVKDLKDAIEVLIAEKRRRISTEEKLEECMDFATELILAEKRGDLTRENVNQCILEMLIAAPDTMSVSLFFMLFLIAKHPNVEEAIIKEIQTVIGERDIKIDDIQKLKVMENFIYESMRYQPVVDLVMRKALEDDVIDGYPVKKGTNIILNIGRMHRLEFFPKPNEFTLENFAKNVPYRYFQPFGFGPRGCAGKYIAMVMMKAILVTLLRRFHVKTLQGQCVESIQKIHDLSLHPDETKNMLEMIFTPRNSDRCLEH
Sequence of Aryl hydrocarbon receptor (Homo sapiens) (P35869 whole entry, looked up): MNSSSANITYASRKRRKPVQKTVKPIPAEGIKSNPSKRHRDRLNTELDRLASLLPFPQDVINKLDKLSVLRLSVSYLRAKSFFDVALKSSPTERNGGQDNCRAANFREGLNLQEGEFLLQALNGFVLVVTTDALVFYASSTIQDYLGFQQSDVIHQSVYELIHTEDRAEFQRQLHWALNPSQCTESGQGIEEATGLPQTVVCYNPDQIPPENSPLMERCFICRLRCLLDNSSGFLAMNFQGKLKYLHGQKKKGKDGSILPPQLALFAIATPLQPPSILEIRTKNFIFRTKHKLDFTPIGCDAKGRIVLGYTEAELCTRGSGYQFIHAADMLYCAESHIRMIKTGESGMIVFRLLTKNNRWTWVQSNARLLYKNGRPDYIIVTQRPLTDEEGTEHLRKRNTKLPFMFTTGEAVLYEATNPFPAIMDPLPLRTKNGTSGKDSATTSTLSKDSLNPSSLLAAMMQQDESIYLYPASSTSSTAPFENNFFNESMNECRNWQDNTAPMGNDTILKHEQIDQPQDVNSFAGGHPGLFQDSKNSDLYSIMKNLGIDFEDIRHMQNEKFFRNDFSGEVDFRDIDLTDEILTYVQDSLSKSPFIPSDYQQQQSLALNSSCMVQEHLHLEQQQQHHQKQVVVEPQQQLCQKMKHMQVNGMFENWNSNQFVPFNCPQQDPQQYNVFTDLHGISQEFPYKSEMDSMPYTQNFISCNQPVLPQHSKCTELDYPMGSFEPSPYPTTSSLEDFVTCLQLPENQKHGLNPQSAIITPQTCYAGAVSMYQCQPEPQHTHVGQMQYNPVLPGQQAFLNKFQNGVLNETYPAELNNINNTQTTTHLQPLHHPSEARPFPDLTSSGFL
Sequence of Peroxisome proliferator-activated receptor gamma (Homo sapiens) (P37231 whole entry, looked up): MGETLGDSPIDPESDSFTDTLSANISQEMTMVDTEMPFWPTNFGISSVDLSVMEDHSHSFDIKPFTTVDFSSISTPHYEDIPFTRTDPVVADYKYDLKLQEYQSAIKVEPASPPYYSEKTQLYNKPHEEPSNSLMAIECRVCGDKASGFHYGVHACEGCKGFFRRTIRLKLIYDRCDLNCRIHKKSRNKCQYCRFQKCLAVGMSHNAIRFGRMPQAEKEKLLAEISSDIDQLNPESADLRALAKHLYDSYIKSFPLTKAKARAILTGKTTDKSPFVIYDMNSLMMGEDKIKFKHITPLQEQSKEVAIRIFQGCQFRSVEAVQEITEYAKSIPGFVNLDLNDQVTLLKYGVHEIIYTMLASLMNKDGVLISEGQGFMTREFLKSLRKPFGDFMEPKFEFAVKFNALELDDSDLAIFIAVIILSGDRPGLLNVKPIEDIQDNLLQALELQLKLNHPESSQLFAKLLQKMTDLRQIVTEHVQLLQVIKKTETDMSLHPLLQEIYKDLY

NC(=O)CN1CC(O)CC1=O (configuration not stated)
inactive: all assays above
